Pf Dd2 inh: blocks in vitro growth of P. falciparum Dd2; Potency, µM (doses to about 28.9 µM), actives largely listed as inhibitors; 4.3% of 120,000 active; P. falciparum Dd2 growth, SYBR Green, 72 h; active means well fitted inhibition curve with a large enough effect; further: nearly all actives have a fitted effect of over 65% in size
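Readout: SYBR Green fluorescence, 485 nm excitation, 535 nm emission, after ~16 h lysis at 37C. Before that, Dd2-infected red cells (2.5% hematocrit) grew 72 h with compound, 29 uM top final concentration.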
Numbers stand for hits. The entries come from a sample that favours hits as a whole.

What do the screens show for `Cc1noc(C)c1CC(=O)N1[C@@H]2CC[C@H]1CC(NC(=O)c1ccncc1)C2` (some centres not stated)?
Pf Dd2 inh: inactive

What do the screens show for `Cc1ccccc1Nc1c(-c2ccc(N3CCOCC3)cc2)nc2ccc(Cl)cn12`?
Pf Dd2 inh: 8.91µM

How did COc1cc2c(cc1OCc1ccccc1)N(C(=O)C(C)C)CC21CCN(C)CC1 do in these assays?
Pf Dd2 inh: inactive

Results for COc1cccc(C(=O)N2CCn3c(nnc3C3CC3)C2)c1 ?
Pf Dd2 inh: inactive

What do the screens show for `O=C(c1cc(-c2ccc(Br)cc2)n[nH]1)N1CCN(S(=O)(=O)c2ccc(Br)s2)CC1`?
Pf Dd2 inh: 8.9µM

How did Cn1nc2c(c1NC(=O)Cn1nc3c(cc1=O)CCCCC3)CSC2 do in these assays?
Pf Dd2 inh: inactive

Results for Cc1noc(CN2CCc3nc(-c4ccc(F)cc4F)[nH]c3C2)n1 ?
Pf Dd2 inh: inactive

What do the screens show for `CCN1c2cc(C(=O)Nc3cccc(C)c3)ccc2C(=O)N2CCCCCC21` (configuration not stated)?
Pf Dd2 inh: inactive

Results for COc1cc2c(cc1-c1nccn1-c1ccc(NC(C)=O)cc1)OCCO2 ?
Pf Dd2 inh: inactive

Results for COc1ccc(NC(=O)c2ccc(CN3C(=O)NC4(CCOCC4)C3=O)cc2)cc1 ?
Pf Dd2 inh: inactive

What do the screens show for `Cc1cc(C)c(C(=O)N(CC2CCN(C3Cc4ccccc4C3)CC2)CC2CCCO2)o1` (configuration not stated)?
Pf Dd2 inh: inactive

How did COc1cc(Cl)ccc1C(=O)N1C[C@@H](F)C[C@H]1C(=O)N1CCCCC1 do in these assays?
Pf Dd2 inh: inactive

How did COc1ccc(-c2cnc3[nH]cc(CC(=O)Nc4ccc(OC)nc4)c3c2)cc1 do in these assays?
Pf Dd2 inh: 11.2µM

How did Cc1ccc([C@H]2CN(C(=O)CCc3c(C)nc4ncnn4c3C)C[C@@H]2N)o1 do in these assays?
Pf Dd2 inh: inactive

How did CC(C)NC(=O)N1C[C@@H](Oc2ccccc2)C[C@@H]1C(=O)N1CCOCC1 do in these assays?
Pf Dd2 inh: inactive

How did COC[C@H]1C[C@@H](NC(=O)c2ccc(C(F)(F)F)cc2)[C@H](O)[C@@H]1O do in these assays?
Pf Dd2 inh: inactive

How did CC1(C)[C@H]2CC[C@@H](CNC(=O)c3ccc(C(F)(F)F)cc3)[C@@H]1C2 do in these assays?
Pf Dd2 inh: 10µM

How did Cn1ncc(CN2CCc3nc(-c4ccc(F)cc4F)[nH]c3C2)c1C1CC1 do in these assays?
Pf Dd2 inh: 11µM

How did CN1CCN(C(=O)Cc2c[nH]c3ncc(-c4cccc(Cl)c4)cc23)CC1 do in these assays?
Pf Dd2 inh: inactive

How did Cc1cccc(C)c1Nc1c(-c2ccc(N3CCOCC3)cc2)nc2ncccn12 do in these assays?
Pf Dd2 inh: inactive

What do the screens show for `Cc1ccc(C(=O)N2C[C@@H](Oc3ccccc3)C[C@H]2C(=O)N2CCOCC2)cn1`?
Pf Dd2 inh: inactive

How did Cn1c(COc2cccc(CN3CCCC3)c2Cl)nnc1C1CC(N)C1 (configuration not stated) do in these assays?
Pf Dd2 inh: inactive

What do the screens show for `COc1cc2c(cc1OCc1ccccc1)NC(=O)C21CCN(C(C)=O)CC1`?
Pf Dd2 inh: inactive

How did CN1CCN(C(=O)Cc2c[nH]c3ncc(-c4ccc(F)c(Cl)c4)cc23)CC1 do in these assays?
Pf Dd2 inh: 11.2µM

How did O=C1NCCCCCCN(C(=O)COc2ccccc2)[C@H]2CCCC[C@@H]12 do in these assays?
Pf Dd2 inh: inactive

How did Cc1ccc(CNC(=O)c2noc(-c3ccc(F)cc3)n2)cc1 do in these assays?
Pf Dd2 inh: inactive

Results for CCOc1ccc(CN2C[C@@H]3C(=O)N(Cc4ccc5c(c4)OCO5)C(=O)[C@@H]3C2)cc1 ?
Pf Dd2 inh: inactive

What do the screens show for `COc1ccc(-c2cc(C(C)=O)c(C)n2CCC(=O)NCc2ccccc2OC)cc1`?
Pf Dd2 inh: inactive

Results for Cc1cnc(CC2CCN(C(=O)CC3CCCC3)CC2)n1Cc1ccc(F)cc1 ?
Pf Dd2 inh: 3.2µM

What do the screens show for `Cc1cc(C)n(-c2ccc(F)cc2CN2CCCC(CO)(Cc3ccccc3)C2)n1` (configuration not stated)?
Pf Dd2 inh: 8.91µM

What do the screens show for `O=C(NCCN1CCCCC1)C1CCN(C(=O)N2CC3CC(C2)[C@H]2CCCC(=O)N2C3)CC1` (some centres not stated)?
Pf Dd2 inh: inactive

What do the screens show for `c1cc(CN2CC[C@H]3CNC[C@H]32)cc(OCCCCN2CCCCC2)c1`?
Pf Dd2 inh: inactive

Results for COC(=O)c1c(-c2ccc(Cl)cc2)noc1N1CCN(c2cccc(C(F)(F)F)c2)CC1 ?
Pf Dd2 inh: 7.1µM

Results for CC1(C)[C@H]2CC[C@@H](CNC(=O)c3ccc(F)cc3)[C@@H]1C2 ?
Pf Dd2 inh: 11.2µM

What do the screens show for `CN1c2cc(C(=O)Nc3cc(F)cc(F)c3)ccc2C(=O)N2CCCCCC21` (configuration not stated)?
Pf Dd2 inh: 4.47µM

How did CCN1c2cc(C(=O)NCc3ccc(C(C)C)cc3)ccc2C(=O)N2CCCCCC21 (configuration not stated) do in these assays?
Pf Dd2 inh: 11.2µM

What do the screens show for `CN(C)C(=O)c1cccnc1OC1CCN(C(=O)c2ccc(OC(F)(F)F)cc2)C1` (configuration not stated)?
Pf Dd2 inh: inactive

How did CC(=O)NC[C@H]1CCN(C(=O)c2ccc(C(F)(F)F)cc2)C[C@H]1N(C)C do in these assays?
Pf Dd2 inh: inactive

How did COC(=O)c1cn([C@H]2CO[C@H]3[C@@H]2OC[C@@H]3NCc2ccccc2)nn1 do in these assays?
Pf Dd2 inh: inactive

What do the screens show for `COCCNC(=O)C1COC2(CCN(C(=O)c3ccc(OC)cc3)CC2)N1C(=O)c1ccccc1` (configuration not stated)?
Pf Dd2 inh: inactive

What do the screens show for `O=C(c1ccccc1)N1CCCC(c2nn(-c3ccc(Cl)cc3)c(=O)[nH]2)C1` (configuration not stated)?
Pf Dd2 inh: inactive

Results for CC(=O)NC1(C)CCN(c2cccc(C(F)(F)F)c2)CC1 ?
Pf Dd2 inh: inactive

How did O=[S+]([O-])(c1cccc(C(F)(F)F)c1)N1CCc2nc(C3CC3)nc(-c3ccc(Cl)cc3)c2C1 do in these assays?
Pf Dd2 inh: inactive

Results for Cc1cc(CNC(=O)[C@@H]2CCC[C@@H](NC3CCC3)CN(C)C(=O)C2)no1 ?
Pf Dd2 inh: inactive

Results for COc1ccc(-c2nc(C)nc3c2CCN(Cc2cc(C)on2)CC3)cc1 ?
Pf Dd2 inh: inactive

How did COc1ccccc1CN1CCOc2cc([S+](=O)([O-])N(C)C)ccc2C1 do in these assays?
Pf Dd2 inh: inactive

How did O=C(O)CCC(=O)N1C[C@@H]2C[C@H]1C(=O)N(Cc1ccc(OC(F)(F)F)cc1)c1ccccc1O2 do in these assays?
Pf Dd2 inh: inactive

How did Cc1cccc(CNC(=O)c2ccc3c(c2)N(C)C2CCCN2C3=O)c1 (configuration not stated) do in these assays?
Pf Dd2 inh: 10µM

Results for Cc1[nH]ncc1CNC(=O)CCC[C@@H]1[C@H]2CCCN3CCC[C@@H](CN1Cc1cccnc1)[C@@H]23 ?
Pf Dd2 inh: inactive

How did CCOc1ccccc1C1NC(=O)N(CC(=O)N2CCN(c3ccc(F)cc3)CC2)C2=C1C(=O)OC2 (configuration not stated) do in these assays?
Pf Dd2 inh: inactive

How did CN(C)C(=O)N1CCn2nc(CNC(=O)c3cc4ccccc4n3C)cc2C1 do in these assays?
Pf Dd2 inh: inactive

Results for CCN1c2cc(C(=O)Nc3ccc(C)cc3)ccc2C(=O)N2CCCCC21 (configuration not stated) ?
Pf Dd2 inh: inactive

What do the screens show for `O=C(C1CCN(S(=O)(=O)c2ccc(Br)s2)CC1)N1CCN(c2ccc(F)cc2)CC1`?
Pf Dd2 inh: inactive

What do the screens show for `O=[S+]1([O-])NCC2(CCN(Cc3ccccn3)C2)Nc2ccccc21` (configuration not stated)?
Pf Dd2 inh: inactive
